# The supplement of paper PMC10849652
# Of roughly 7,900 targets only a part is listed; those with a hit were picked by preference. About 0.6% of all pairs of compound and target were hits. Values without a mark were called inactive.
# Assays:
# Test in all cases: log2 fold change, soluble protein after heating vs DMSO (PISA); higher = thermal stabilisation; K562 cells, 10 uM, 30 min; active = over 0.2 and 3.5 SD of the protein, either way, in both replicates (recomputed)
# [1] = compound: CC1=C(C=C(C=C1)NC(=O)C2=CC(=CC=C2)C(C)(C)C#N)NC3=CC4=C(C=C3)N=CN(C4=O)C
# In short: (§1)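 Soluble protein was defined as the supernatant after 21,000xg for 90 min. It came from K562 cells at 2×10^6 cells/mL given 10 μM compound for 30 min, heated in aliquots for 3 min across 48°C-58°C, pooled, and extracted in PBS with 0.5% NP-40 at 4°C, and was quantified by TMTpro 16plex LC-MS/MS with equalised channel sums. Thermal stability against control samples, from duplicates, is reported as log2 fold change.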
# [2] = compound: CC1=C(C=C(C=C1)NC(=O)C2=CC(=CC=C2)N(C)C)NC(=O)C3=CC=C(C=C3)O
# In short: as §1
# [3] = compound: CC1=CC=C(C=C1)SC2=C3C=C(SC3=CN=C2)C(=O)N
# In short: as §1
# [4] = compound: CC1=NC(=CC=C1)C2=C(N=C(N2)C(C)(C)C)C3=CC4=NC=CN=C4C=C3
# In short: as §1
# Nexturastat A = compound: CCCCN(Cc1ccc(C(=O)NO)cc1)C(=O)Nc1ccccc1 [Nexturastat A]
# In short: as §1
# vemurafenib = compound: CCCS(=O)(=O)Nc1ccc(F)c(C(=O)c2c[nH]c3ncc(-c4ccc(Cl)cc4)cc23)c1F [vemurafenib]
# In short: as §1
# [5] = compound: CCCS(=O)(=O)Nc1ccc(F)c(C(=O)c2c[nH]c3ncc(Cl)cc23)c1F
# In short: as §1
# [6] = compound: CCCc1cc(C)[nH]c(=O)c1CNC(=O)c1cc(-c2ccnc(N3CCN(C)CC3)c2)cc2c1cnn2C(C)C
# In short: as §1
# givinostat = compound: CCN(CC)Cc1ccc2cc(COC(=O)Nc3ccc(C(=O)NO)cc3)ccc2c1 [givinostat]
# In short: as §1
# barasertib = compound: CCN(CCCOc1ccc2c(Nc3cc(CC(=O)Nc4cccc(F)c4)[nH]n3)ncnc2c1)CCOP(=O)(O)O [barasertib]
# In short: as §1
# [7] = compound: CC[C@@H]1C(=O)N(C)c2cnc(Nc3ccc(C(=O)NC4CCN(C)CC4)cc3OC)nc2N1C1CCCC1
# In short: as §1
# volasertib = compound: CC[C@@H]1C(=O)N(C)c2cnc(Nc3ccc(C(=O)N[C@H]4CC[C@H](N5CCN(CC6CC6)CC5)CC4)cc3OC)nc2N1C(C)C [volasertib]
# In short: as §1
# [8] = compound: CC[C@H](C)N1C=C(C2=C(C=C(C=C21)C3=CN=C(C=C3)N4CCNCC4)C(=O)NCC5=C(C=C(NC5=O)C)C)C
# In short: as §1
# epoxomicin = compound: CC[C@H](C)[C@@H](C(=O)N[C@@H]([C@@H](C)O)C(=O)N[C@@H](CC(C)C)C(=O)[C@]1(CO1)C)NC(=O)[C@H]([C@@H](C)CC)N(C)C(=O)C [epoxomicin]
# In short: as §1
# [9] = compound: CCn1c(C(=O)N(C2CC2)C2CC2)cc2c3c(ncn3C)c(Nc3cc(C)n(C)n3)nc21
# In short: as §1
# [10] = compound: CCn1cc(-c2ccnc3[nH]c(-c4cccc(CN(C)C)c4)cc23)c(-c2ccc(NC(=O)N(C)C)cc2)n1
# In short: as §1
# [11] = compound: CN(C)CC(=O)Nc1ccc2[nH]c(=O)c3ccccc3c2c1
# In short: as §1
# rosiglitazone = compound: CN(CCOC1=CC=C(C=C1)C[C@H]2C(=O)NC(=O)S2)C3=CC=CC=N3 (racemic) [rosiglitazone]
# In short: as §1
# [12] = compound: CN1C2=C(C3=C1C(=O)N(N=C3)CC4=CC(=CC=C4)N)SC(=C2)S(=O)C
# In short: as §1
# [13] = compound: CN1CCC(CNc2ccc3ncc(-c4cccc(OC(F)(F)F)c4)n3n2)CC1
# In short: as §1
# Chain of UniProt Q96DX7 (Q96DX7 whole entry, looked up): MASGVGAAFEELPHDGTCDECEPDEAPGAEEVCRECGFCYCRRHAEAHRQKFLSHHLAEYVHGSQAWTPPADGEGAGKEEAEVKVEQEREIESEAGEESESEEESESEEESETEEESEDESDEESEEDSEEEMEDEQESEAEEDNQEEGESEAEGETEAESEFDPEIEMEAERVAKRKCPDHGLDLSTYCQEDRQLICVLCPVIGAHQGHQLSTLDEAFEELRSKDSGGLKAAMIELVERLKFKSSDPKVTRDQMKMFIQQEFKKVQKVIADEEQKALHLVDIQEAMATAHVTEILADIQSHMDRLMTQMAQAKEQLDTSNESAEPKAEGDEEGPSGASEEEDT
# Chain of UniProt O43592 (O43592 whole entry, looked up): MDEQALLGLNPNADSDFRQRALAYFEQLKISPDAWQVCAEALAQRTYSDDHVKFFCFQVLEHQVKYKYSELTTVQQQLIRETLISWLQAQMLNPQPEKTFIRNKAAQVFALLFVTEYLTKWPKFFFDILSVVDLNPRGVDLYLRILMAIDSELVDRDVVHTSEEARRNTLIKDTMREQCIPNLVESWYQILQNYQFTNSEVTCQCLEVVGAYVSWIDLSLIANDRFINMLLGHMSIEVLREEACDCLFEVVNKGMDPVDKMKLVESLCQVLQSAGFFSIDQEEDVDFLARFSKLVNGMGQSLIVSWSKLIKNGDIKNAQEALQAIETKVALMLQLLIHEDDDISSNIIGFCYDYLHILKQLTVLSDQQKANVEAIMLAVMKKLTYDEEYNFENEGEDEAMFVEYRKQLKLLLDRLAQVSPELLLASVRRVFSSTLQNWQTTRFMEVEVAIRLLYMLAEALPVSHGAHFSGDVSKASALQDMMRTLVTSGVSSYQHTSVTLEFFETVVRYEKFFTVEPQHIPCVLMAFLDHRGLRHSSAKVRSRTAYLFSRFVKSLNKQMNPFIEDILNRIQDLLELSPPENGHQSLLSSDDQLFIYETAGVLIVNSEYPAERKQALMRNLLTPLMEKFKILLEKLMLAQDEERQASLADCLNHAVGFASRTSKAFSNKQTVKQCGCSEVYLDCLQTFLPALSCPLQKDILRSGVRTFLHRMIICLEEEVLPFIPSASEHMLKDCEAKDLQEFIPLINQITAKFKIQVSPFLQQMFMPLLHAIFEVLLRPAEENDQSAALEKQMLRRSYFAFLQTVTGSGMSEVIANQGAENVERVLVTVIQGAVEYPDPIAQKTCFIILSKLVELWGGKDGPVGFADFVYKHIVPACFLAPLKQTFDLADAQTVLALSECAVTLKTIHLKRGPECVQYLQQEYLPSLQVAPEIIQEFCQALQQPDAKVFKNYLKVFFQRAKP
# Chain of UniProt Q6PID6 (Q6PID6 whole entry, looked up): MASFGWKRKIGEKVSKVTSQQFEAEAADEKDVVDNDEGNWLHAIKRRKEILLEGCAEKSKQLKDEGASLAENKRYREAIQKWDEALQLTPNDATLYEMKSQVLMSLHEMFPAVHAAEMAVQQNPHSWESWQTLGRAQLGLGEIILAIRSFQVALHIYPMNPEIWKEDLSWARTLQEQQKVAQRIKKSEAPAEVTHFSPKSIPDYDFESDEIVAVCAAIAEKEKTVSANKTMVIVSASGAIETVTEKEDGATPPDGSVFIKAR
# Chain of UniProt Q9NQH7 (Q9NQH7 whole entry, looked up): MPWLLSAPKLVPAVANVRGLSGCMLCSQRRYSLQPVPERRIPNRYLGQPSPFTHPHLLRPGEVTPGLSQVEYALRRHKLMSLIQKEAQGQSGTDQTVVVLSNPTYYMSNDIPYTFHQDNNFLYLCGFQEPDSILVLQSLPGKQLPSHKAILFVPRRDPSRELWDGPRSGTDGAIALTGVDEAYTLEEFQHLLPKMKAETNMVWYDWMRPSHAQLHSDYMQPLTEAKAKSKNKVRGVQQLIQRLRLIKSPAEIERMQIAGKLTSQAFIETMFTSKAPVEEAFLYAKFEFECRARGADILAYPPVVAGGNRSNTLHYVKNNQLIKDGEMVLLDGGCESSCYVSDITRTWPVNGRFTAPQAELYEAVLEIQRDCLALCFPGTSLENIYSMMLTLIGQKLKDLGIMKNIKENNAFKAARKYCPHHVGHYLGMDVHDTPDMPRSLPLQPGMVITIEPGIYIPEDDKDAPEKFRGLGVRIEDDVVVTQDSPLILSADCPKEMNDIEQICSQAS
# Chain of UniProt Q15642 (Q15642 whole entry, looked up): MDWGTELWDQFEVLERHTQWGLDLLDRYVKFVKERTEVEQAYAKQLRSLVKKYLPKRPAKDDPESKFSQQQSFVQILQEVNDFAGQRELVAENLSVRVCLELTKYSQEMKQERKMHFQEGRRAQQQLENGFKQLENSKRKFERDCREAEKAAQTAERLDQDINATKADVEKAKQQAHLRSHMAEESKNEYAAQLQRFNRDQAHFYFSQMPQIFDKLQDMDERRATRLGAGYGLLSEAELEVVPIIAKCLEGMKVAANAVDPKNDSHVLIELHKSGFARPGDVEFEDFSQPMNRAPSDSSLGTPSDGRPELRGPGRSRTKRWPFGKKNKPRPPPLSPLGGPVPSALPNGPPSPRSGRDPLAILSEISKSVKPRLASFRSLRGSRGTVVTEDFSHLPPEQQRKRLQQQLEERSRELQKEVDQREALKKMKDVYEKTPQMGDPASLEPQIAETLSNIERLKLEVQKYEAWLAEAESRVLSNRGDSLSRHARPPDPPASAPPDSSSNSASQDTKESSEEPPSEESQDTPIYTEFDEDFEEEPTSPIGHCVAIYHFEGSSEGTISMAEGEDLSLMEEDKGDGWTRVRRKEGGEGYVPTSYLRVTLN
# Chain of UniProt Q8NEZ2 (Q8NEZ2 whole entry, looked up): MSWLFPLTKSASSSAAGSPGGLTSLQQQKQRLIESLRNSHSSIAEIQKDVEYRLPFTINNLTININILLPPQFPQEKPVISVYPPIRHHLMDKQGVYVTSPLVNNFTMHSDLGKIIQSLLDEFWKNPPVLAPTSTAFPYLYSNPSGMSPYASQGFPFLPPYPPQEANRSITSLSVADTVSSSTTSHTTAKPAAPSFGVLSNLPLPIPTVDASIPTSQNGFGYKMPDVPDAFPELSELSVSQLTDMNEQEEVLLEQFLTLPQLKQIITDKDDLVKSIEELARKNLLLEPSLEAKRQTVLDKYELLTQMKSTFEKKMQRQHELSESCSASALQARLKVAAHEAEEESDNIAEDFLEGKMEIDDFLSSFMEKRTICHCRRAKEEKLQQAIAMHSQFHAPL
# Chain of UniProt Q96K49 (Q96K49 whole entry, looked up): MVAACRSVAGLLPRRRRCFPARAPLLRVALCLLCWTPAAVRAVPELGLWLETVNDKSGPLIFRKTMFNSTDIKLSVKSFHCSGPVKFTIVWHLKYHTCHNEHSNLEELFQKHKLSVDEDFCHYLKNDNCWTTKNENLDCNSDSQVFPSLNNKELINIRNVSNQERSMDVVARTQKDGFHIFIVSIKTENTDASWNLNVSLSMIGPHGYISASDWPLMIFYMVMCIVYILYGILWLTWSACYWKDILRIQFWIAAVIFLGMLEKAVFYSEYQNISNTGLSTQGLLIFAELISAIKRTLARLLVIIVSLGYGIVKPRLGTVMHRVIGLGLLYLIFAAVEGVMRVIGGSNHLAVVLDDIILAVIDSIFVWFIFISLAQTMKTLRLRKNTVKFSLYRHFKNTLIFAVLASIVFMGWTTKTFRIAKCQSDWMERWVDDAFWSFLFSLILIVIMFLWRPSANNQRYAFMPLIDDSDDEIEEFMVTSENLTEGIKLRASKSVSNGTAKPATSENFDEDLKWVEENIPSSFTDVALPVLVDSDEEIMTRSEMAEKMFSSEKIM
# Chain of UniProt Q9Y3C0 (Q9Y3C0 whole entry, looked up): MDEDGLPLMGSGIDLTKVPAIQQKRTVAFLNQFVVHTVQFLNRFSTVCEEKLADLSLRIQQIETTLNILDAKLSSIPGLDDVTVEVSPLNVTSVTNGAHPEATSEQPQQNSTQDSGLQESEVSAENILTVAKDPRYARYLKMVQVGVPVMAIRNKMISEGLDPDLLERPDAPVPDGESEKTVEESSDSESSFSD
# Chain of UniProt A6NHL2 (A6NHL2 whole entry, looked up): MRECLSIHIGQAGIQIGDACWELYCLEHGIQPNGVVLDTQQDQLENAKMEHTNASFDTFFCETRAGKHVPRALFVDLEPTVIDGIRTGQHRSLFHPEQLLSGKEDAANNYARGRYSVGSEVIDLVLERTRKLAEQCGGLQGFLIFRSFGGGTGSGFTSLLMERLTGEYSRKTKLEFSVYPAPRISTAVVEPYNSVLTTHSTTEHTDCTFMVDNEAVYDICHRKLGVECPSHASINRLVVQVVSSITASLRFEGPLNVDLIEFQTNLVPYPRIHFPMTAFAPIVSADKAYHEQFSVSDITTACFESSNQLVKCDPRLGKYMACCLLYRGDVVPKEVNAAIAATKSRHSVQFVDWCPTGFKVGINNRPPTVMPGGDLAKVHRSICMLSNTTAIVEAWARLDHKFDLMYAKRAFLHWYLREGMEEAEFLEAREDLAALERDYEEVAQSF
# Chain of UniProt Q9P0T7 (Q9P0T7 whole entry, looked up): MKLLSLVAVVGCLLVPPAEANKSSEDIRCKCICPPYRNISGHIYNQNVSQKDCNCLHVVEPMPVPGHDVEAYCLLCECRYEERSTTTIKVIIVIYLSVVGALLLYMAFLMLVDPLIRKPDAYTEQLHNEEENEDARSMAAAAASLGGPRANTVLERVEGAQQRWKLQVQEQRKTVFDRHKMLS
# Chain of UniProt Q9BZM6 (Q9BZM6 whole entry, looked up): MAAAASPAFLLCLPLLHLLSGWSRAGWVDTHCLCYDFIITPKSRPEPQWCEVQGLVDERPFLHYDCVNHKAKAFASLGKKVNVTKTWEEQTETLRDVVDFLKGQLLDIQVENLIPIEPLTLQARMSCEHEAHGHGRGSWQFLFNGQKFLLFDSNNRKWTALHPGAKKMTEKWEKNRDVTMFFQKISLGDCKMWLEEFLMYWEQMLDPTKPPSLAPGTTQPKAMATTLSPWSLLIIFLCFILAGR
Target,log2 fold change [1],log2 fold change [2],log2 fold change [3],log2 fold change [4],log2 fold change (Nexturastat A),log2 fold change (vemurafenib),log2 fold change [5],log2 fold change [6],log2 fold change (givinostat),log2 fold change (barasertib),log2 fold change [7],log2 fold change (volasertib),log2 fold change [8],log2 fold change (epoxomicin),log2 fold change [9],log2 fold change [10],log2 fold change [11],log2 fold change (rosiglitazone),log2 fold change [12],log2 fold change [13]
WDR47 (UniProt O94967),-0.031,-0.031,0.07,0.127,-0.048,-0.023,-0.045,-0.004,0.004,-0.007,0.011,-0.112,-0.02,-0.037,-0.047,-0.055,-0.012,-0.003,0.029,0.234
TRIP10 isoform 2 (UniProt Q15642),-0.068,-0.04,0.019,0.046,0.12,0.026,0.177,0.004,0.01,0.011,-0.033,-0.276,-0.018,-0.285,-0.073,-0.101,-0.18,-0.012,0.045,-0.075
XPNPEP3 (UniProt Q9NQH7),-0.045,0.024,0.005,0.017,-0.08,0.011,-0.012,0.013,-0.218,-0.016,0.046,0.075,0.069,0.075,0.01,-0.076,-0.004,-0.002,-0.022,0.012
WDR62 isoform 4 (UniProt O43379),-0.123,-0.015,-0.055,-0.033,0.029,0.008,0.053,-0.014,0.022,0.032,-0.02,-0.496 (active),0.04,0,0.006,0.007,-0.035,0.064,0.047,-0.161
TXNRD1 (UniProt Q16881),0.032,0.006,0.021,0.039,-0.051,0.024,0.007,-0.035,0.011,0.024,0.004,0.05,0.006,0.054,-0.032,-0.049,-0.003,0.067,-0.096,-0.006
XPOT (UniProt O43592),0.018,-0.031,0.023,0.029,-0.012,0.039,0.128,0.014,0.007,0.08,-0.363 (active),-0.855 (active),0.04,-0.033,0,0.021,0.058,0.059,-0.028,-0.16
TUBAL3 (UniProt A6NHL2),0.152,-0.062,0.005,0.094,-0.106,0.121,-0.033,-0.207,0.006,-0.028,0.144,-0.497,-0.052,-0.11,-0.023,-0.013,-0.061,0.139,0.03,-0.067
WDR4 (UniProt P57081),-0.112,-0.055,0.173,0.104,0.048,-0.004,0.26 (active),-0.013,-0.026,-0.023,-0.031,-0.072,0.025,0.074,-0.03,-0.06,0.022,0.177,-0.08,-0.114
USP34 (UniProt Q70CQ2),-0.02,-0.094,0.077,0,-0.12,0.08,0.032,0.052,0.094,0.069,-0.215,-0.455 (active),-0.023,0.02,-0.027,-0.043,0.014,0.065,0.015,-0.201
TMEM9 (UniProt Q9P0T7),-0.024,-0.041,0.057,-0.008,0,0.028,0.091,-0.062,0.039,0.019,-0.112,-0.07,-0.05,0.296 (active),-0.018,0.015,0.004,-0.157,-0.015,-0.007
TRIM44 (UniProt Q96DX7),0.059,-0.055,0.06,0.015,–,-0.005,0.042,0,-0.026,-0.035,0.003,-0.028,-0.024,–,0.014,0.005,-0.004,0.035,-0.069,0.041
VPS35L (UniProt Q7Z3J2),0.024,-0.031,-0.052,-0.022,0.05,0.003,0.049,0.086,0.03,0.07,0.021,-0.365 (active),-0.038,0.003,-0.014,0.071,0.005,0.072,-0.076,-0.099
ULBP1 (UniProt Q9BZM6),-0.088,0.023,-0.014,–,0.428 (active),0.051,0.053,0,0.028,–,–,-0.178,–,0.152,-0.013,–,-0.019,–,0.007,–
VPS37A (UniProt Q8NEZ2),-0.015,-0.171,0.019,0.001,-0.048,0.128,0.054,0.014,0.14,0.076,–,-0.707 (active),0.085,0.045,-0.001,-0.068,0.165,0.021,0.025,0.054
WASHC3 (UniProt Q9Y3C0),0.011,0.015,0.049,-0.008,-0.051,0.005,-0.006,-0.08,0.004,0.017,-0.015,-0.066,-0.058,0.067,-0.025,0.007,-0.002,0.026,-0.03,-0.245 (active)
TMEM87B (UniProt Q96K49),-0.018,-0.013,0.112,-0.008,-0.059,-0.048,-0.028,0.008,-0.063,0.048,-0.088,-0.148,0.092,0.018,0.002,-0.103,-0.016,0,-0.143,-0.436 (active)
TTC33 (UniProt Q6PID6),-0.046,-0.025,-0.059,-0.189,0.026,-0.07,-0.002,-0.471,-0.062,0.079,0.038,-0.027,–,0.049,0.012,-0.449 (active),-0.075,0.035,-0.048,0.138
